Whole data set: some 68,000 sequences, median “fluorescence intensity (a.u.)” near 9,100, cut for the highest 2% near 16,000. For the sample, the highest values were picked, then their nearest neighbours and some sequences at random.
Target: OsWRKY34 (Oryza sativa, UniProt Q0JBA9 1-250)
Assay: protein-binding microarray (RPBM); PBS, 2% BSA, 51.3 ng/ul salmon testes DNA, 50 uM zinc acetate, 200 nM TF, 25 C, 1 h; high values mean tight binding
Details: protein: recombinant; tags: N-terminal polyhistidine and DsRed monomer fusion (pET32a); label: CyDye5-dUTP incorporated in the synthesized complementary strand; 3' TTTTT single-stranded linker to array surface; dsDNA, one strand shown
Procedure, shortened: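 Using Ni–NTA, transcription factors fused N-terminally to polyhistidine and DsRed were purified after expression in E. coli BL21-CodonPlus. These were incubated at 200 nM with a blocked, double-stranded custom Agilent array for 1 h at 25 °C in a buffer containing 50 µM zinc acetate, and the array was washed. The binding signal is per-feature fluorescence intensity (arbitrary units) on an Axon 4000B scanner.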

OsWRKY34, sequence (Q0JBA9 entry or part of it): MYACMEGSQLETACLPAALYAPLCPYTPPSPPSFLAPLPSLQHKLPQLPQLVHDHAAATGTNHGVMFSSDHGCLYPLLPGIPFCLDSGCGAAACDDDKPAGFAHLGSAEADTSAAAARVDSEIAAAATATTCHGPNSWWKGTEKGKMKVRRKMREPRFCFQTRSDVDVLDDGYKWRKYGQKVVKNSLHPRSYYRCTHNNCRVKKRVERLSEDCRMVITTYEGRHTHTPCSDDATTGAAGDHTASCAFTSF

Sequence	binding signal
ACTATGGGCTTTTGCATCAACAATTGCGAATTTTTTGTATCGGAGTCACCTAGTGCAG	9280 fluorescence intensity (a.u.)
ATTGTTCGTCGAACTTTATCATATTATTAATCATCATATACGGAGTCACCTAGTGCAG	8960 fluorescence intensity (a.u.)
CCTTATACTGTCTCACTTGTCTCACACTGAAACCGTTTTCCGGAGTCACCTAGTGCAG	8410 fluorescence intensity (a.u.)
TACGGGTTAGGGTTTGGGGTTGGGGTCAAGGTAGGAGGGGCGGAGTCACCTAGTGCAG	22500 fluorescence intensity (a.u.)
TGTCTCAACAACAAGCTCTGTGTGCTGCAGTGTCATTCCACGGAGTCACCTAGTGCAG	8160 fluorescence intensity (a.u.)
GAAGTTAGGGTTTGAGGGTTTGGTTCCGGAGGGTAGGGTCCGGAGTCACCTAGTGCAG	9850 fluorescence intensity (a.u.)
CTCACTCCTGGCGCCGGTGACCTCTCTGCCACTCCACCGGCGGAGTCACCTAGTGCAG	8550 fluorescence intensity (a.u.)
GGGGCGGCAGTGGATGGCGGTTGGGCGGCGGTGCGGGGAGCGGAGTCACCTAGTGCAG	12200 fluorescence intensity (a.u.)
CCTTTTTAGTCGGACTTCTTTTTCTTTTTTACCGACTTTGCGGAGTCACCTAGTGCAG	10300 fluorescence intensity (a.u.)
GATACAACCATTGCTCACATCATGGATGAACAAGATGACACGGAGTCACCTAGTGCAG	8160 fluorescence intensity (a.u.)
GGCGTGTTGTGTTCGGGTGGGTGCTGCGCAGGCTGCTGTACGGAGTCACCTAGTGCAG	17300 fluorescence intensity (a.u.)
ACCTTCGGTGTACTTTTTCCTTAGTCTGCCGGCTTATTTACGGAGTCACCTAGTGCAG	9490 fluorescence intensity (a.u.)
TATTTGTCATTCGCTGTCTATGACATATGAGCCCTCATGTCGGAGTCACCTAGTGCAG	8280 fluorescence intensity (a.u.)
CAATCCGGACCATATAAGTGTTTTCCTTTTTTAATTCTTTCGGAGTCACCTAGTGCAG	11300 fluorescence intensity (a.u.)
CCCTTTCCTTTTCTTTTTTTTTCTCATTTTATCCACAATTCGGAGTCACCTAGTGCAG	9870 fluorescence intensity (a.u.)
CCCTTTACTTGATTTTCTGCTGGTTGGTTTATCTTTTATTCGGAGTCACCTAGTGCAG	19600 fluorescence intensity (a.u.)
ATCATCCCATCCCATCTCATCCGTCCATCCGCCAACTCATCGGAGTCACCTAGTGCAG	12300 fluorescence intensity (a.u.)
TGCTGTGGTGTGGTGTGGTGTGAATTTTGTTGATTGGTCGCGGAGTCACCTAGTGCAG	8750 fluorescence intensity (a.u.)
ATACATTTATTCCTTCTTAGAGTCACTACTCTTCATTGAACGGAGTCACCTAGTGCAG	8060 fluorescence intensity (a.u.)
TTTTTCTTTTCTCGCGTACAGCTGGACGCTTCGTTTGCTTCGGAGTCACCTAGTGCAG	11100 fluorescence intensity (a.u.)
AGGAGGGCGGAGGAGGTGGTGGTGGTGGTGGTGGAGAGAGCGGAGTCACCTAGTGCAG	25700 fluorescence intensity (a.u.)

Sequence	binding signal
TAACTTAACGTGATTTTCCTGTATGGACCTTAATTATGTTCGGAGTCACCTAGTGCAG	8580 fluorescence intensity (a.u.)
TGCATTTCAATTCAAATTTAAGTTGATTCGTTGACTTGTTCGGAGTCACCTAGTGCAG	10100 fluorescence intensity (a.u.)
CCAAGCGCCCGCCGCCTCGCTCCCTCCTCTTCCTTGACCTCGGAGTCACCTAGTGCAG	35200 fluorescence intensity (a.u.)
ATGCCGTTGACTTTTTAAAATATATTTGACCATTTCCTATCGGAGTCACCTAGTGCAG	21700 fluorescence intensity (a.u.)
GTTGTTTGTTTGAGACTCTGTTCCTTTTGGCTTGGTTTTCCGGAGTCACCTAGTGCAG	12700 fluorescence intensity (a.u.)
GCCACCTTTTGTTCCGCAACCGCAATGATTTCTTCTTCTTCGGAGTCACCTAGTGCAG	14800 fluorescence intensity (a.u.)
CCACAGTTAATTCCACACATACATGCACGCGTCTATATATCGGAGTCACCTAGTGCAG	11200 fluorescence intensity (a.u.)
CTTTCTTTGACTGTTGCCTTTTATTTTGTGCAGGTTGTATCGGAGTCACCTAGTGCAG	11300 fluorescence intensity (a.u.)
TAGTCCGTTCTGTTGTCATCTACTACTCTTGTTTGTGTTTCGGAGTCACCTAGTGCAG	16100 fluorescence intensity (a.u.)
GAGGATTGATTTGTTTTTTTTTTTTGGGGTTTTCTCTTCTCGGAGTCACCTAGTGCAG	16300 fluorescence intensity (a.u.)
TTACAACAAAACTAAGTAGGGGTGGGTATTTGCAACAAAACGGAGTCACCTAGTGCAG	17600 fluorescence intensity (a.u.)
GTACGCAACTTGTCCGCAGCCGCGACCCCGACCCGACCCGCGGAGTCACCTAGTGCAG	8200 fluorescence intensity (a.u.)
TATAATTTTGTGCTAATATGCATTTTCCTTGTTTTGTTTACGGAGTCACCTAGTGCAG	11300 fluorescence intensity (a.u.)
GGTTTCGGTTAACTTTTGTGCACACTCGCCAGTGAGAGTTCGGAGTCACCTAGTGCAG	12300 fluorescence intensity (a.u.)
GTCACCGTCTCGTCTCCGTCTCCGCCGCTCGTCGTCGACCCGGAGTCACCTAGTGCAG	12600 fluorescence intensity (a.u.)
ATGGGTGGAGGAGTGGGAGGGGATTAAATATCGGCGGAGGCGGAGTCACCTAGTGCAG	9240 fluorescence intensity (a.u.)
AGCTCATCACTTCTTCTTGCATGCATGCACTACCGTCGGCCGGAGTCACCTAGTGCAG	10400 fluorescence intensity (a.u.)
TTTAGATTTATTTTTTGTGACATAGGGAGTACTTTTTTTTCGGAGTCACCTAGTGCAG	9200 fluorescence intensity (a.u.)
ACTGTTTATAGGGTAGGGGTAAGGTTGTGTTCATATAGGTCGGAGTCACCTAGTGCAG	11700 fluorescence intensity (a.u.)
ATTGTATTTCTATATGGACTCTGCTTTTTATTTTTCTCCGCGGAGTCACCTAGTGCAG	8930 fluorescence intensity (a.u.)
AGACATTTTTCTTTCTCGTGGATATTTACGCCTTTCTTGACGGAGTCACCTAGTGCAG	8790 fluorescence intensity (a.u.)

— PMC7819943, “Rice protein-binding microarrays: a tool to detect cis-acting elements near promoter regions in rice”
